High-throughput results (PubChem BioAssay)
BAZ2B block: BAZ2B (human) inhibition; AID 504333; Potency, µM (titrated, usually from 114 µM), inactives show at the top dose activity change, negative = inhibition, usual class: inhibitors; AlphaScreen BAZ2B-H3K14Ac peptide displacement; Q9UIF8; 360,000 tested, 4.4% active; further: on the % scale 0 is the no-effect control and ±100 the full control effect; nearly all actives have a fitted effect of over 60% in size
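Inhibition is scored as reduced AlphaScreen emission. The BAZ2B/b-H3(5-23)K14Ac complex (50 nM each) in PBS pH 7.4, 0.01% Tween-20 meets compound (up to 110 uM) for 30 min at RT before bead addition.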
HP1b chromo inh: blocks HP1-beta chromodomain binding to methylated histone tails. P83916. AlphaScreen HP1-beta / biotin-H3K9me3 peptide binding. Potency, µM (series often up to 114 µM), for the others: top-dose activity change, negative = inhibition, usual class: inhibitors. 390,000 tested, 0.56% active; further: nearly all actives have a fitted effect of over 70% in size
Target sequence (P83916 whole entry, looked up): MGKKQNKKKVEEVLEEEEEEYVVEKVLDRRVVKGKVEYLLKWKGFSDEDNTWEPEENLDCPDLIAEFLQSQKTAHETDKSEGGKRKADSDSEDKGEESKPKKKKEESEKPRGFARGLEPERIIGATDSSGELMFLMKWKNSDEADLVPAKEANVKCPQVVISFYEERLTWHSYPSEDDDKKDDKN
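AlphaScreen: HP1-beta (50 nM) preformed 30 min with biotin-H3(1-18)K9me3 peptide (50 nM) in PBS pH 7.4, 0.01% Tween-20. Compound added for 30 min at RT, then streptavidin donor/nickel chelate acceptor beads (10 ug/mL) for 30 min.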
G9a inh: inhibitors of human histone lysine methyltransferase G9a | G9a H3K9 monomethylation, AlphaScreen, 2 h | Potency, µM (titrated, usually from 102 µM), for inactives: at the top dose activity, negative = inhibition, most hits filed as inhibitors | 350,000 tested, 8.8% active | AID 504332; further: on the % scale 0 is the no-effect control and ±100 the full control effect; nearly all actives have a fitted effect of over 75% in size
Target sequence (Q96KQ7 913-1193 limits assumed): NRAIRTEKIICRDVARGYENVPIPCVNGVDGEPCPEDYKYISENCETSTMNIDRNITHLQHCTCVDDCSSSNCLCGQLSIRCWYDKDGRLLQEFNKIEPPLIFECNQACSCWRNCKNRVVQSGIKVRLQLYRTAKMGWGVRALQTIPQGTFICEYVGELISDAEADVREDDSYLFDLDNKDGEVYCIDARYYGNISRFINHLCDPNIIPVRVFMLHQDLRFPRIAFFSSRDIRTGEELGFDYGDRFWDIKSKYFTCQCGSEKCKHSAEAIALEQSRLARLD
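AlphaScreen detection with an anti-monomethyl H3K9 antibody quantified product after a 2 h room-temperature reaction containing 500 nM biotinylated H3K9 peptide, 20 µM SAM and 20 nM enzyme, which had been preincubated 15 min with compound.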
JMJD2A Tudor inh: JMJD2A Tudor domain (human) inhibition; O75164; AlphaScreen JMJD2A-Tudor / H3K4me3 peptide binding; Potency, µM (doses to about 114 µM), for inactives: at the top dose activity change, negative = inhibition, hits mostly inhibitors; 390,000 tested, 4.4% active; AID 504339; further: on the % scale 0 is the no-effect control and ±100 the full control effect; nearly all actives have a fitted effect of over 50% in size
L3MBTL1 block: blocks human L3MBTL1. AlphaScreen L3MBTL1–H3K9me1 peptide binding. 230,000 tested, 0.66% active. Potency, µM (titrated, usually from 57.1 µM), inactives show top-dose activity, negative = inhibition, most hits filed as inhibitors. AID 485360. Q9Y468; further: on the % scale 0 is the no-effect control and ±100 the full control effect; nearly all actives have a fitted effect of over 60% in size
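Displacement of a biotinylated histone H3(1-15) peptide monomethylated at Lys9 (75 nM) from L3MBTL1 (50 nM) was measured by AlphaScreen after a 30 min room-temperature compound incubation; cefsulodin titration served as intraplate control.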
The depositor's hits bear a star; ? = inconclusive; nt = no result shown; ! = not confirmed by another sample; [ ] = remark or other dose. Rows were chosen to be rich in hits. Some 11% of all compounds tested hit in one or more screens of this group. The call rests on the fitted dose curve; in most records, active means well fitted inhibition curve with a large enough effect; inconclusive means small, poorly fitted or top-dose-only effect; inactive means no such curve, though single readings can be large or run the other way. Potency means the concentration at half of the fitted maximal effect.

SMILES	BAZ2B block	HP1b chromo inh	G9a inh	JMJD2A Tudor inh	L3MBTL1 block
Cc1nc(C(=O)O)nn1-c1cc(Cl)ccc1Cl	?	29.6%	44.7µM*	-11.2%	11.3%
COc1cccc(NC(=O)c2nn(-c3ccc(C)cc3)c(=O)n(C)c2=O)c1	20.3%	30.6%[57 µM]	-0.8%[59 µM]	-16.6%	nt
Cc1onc(-c2ccccc2Cl)c1C(=O)Nc1nnc(C(C)C)s1	5.6%	23.2%	50.1µM*	-23.1%	5.2%
COc1ccc(CCC(=O)O)c(O)c1	?	-2.7%	2.7%[12.7 µM]	-23.8%	nt
CCCNC(=O)Cn1nc(-c2ccc(C)c(C)c2)c2cnc3ccc(F)cc3c21	-11.6%	-15.2%	-3.2%[59 µM]	-29.7%	nt
CSc1nc2ccccc2n1CC(=O)Nc1ccccc1	19.1%	24.3%	32.7%	-10.1%	2.8%
COc1ccc(CNC(=O)COC(=O)C2CC2C)cc1OC (configuration not stated)	7.9%	22.8%	14.1µM*	-7.6%	2.0%
C[C@H](NC(=O)/C(C#N)=C/c1ccc(O)c(O)c1)c1ccccc1	nt	nt	7.94µM*	nt	nt
COc1ccc(C(=O)/C=C/c2cn(CC(O)CN3CCN(C)CC3)c3ccccc23)cc1OC (configuration not stated)	-24.4%	9.2%	-23.3%	-17.1%	-20.1%
CCOC(=O)c1ccc(OCC2c3cc(OC)c(OC)cc3CCN2C(=O)Cc2ccc(F)cc2)cc1 (configuration not stated)	?	11.4%	-4.5%[59 µM]	-33.6%	nt
COc1ccc(C(=O)c2c3ccc(C(F)(F)F)cc3[n+]([O-])n2CCCN)cc1	-5.4%	24.0%	-5.1%[2.33 µM]	-26.4%	-2.8%
CC(C)CNC(=O)C(=O)NNC(=O)C1CCCCC1	-5.1%	26.1%	20µM*	?	6.0%
Fc1ccccc1C1c2[nH]c3ccccc3c2CCN1Cc1cccn1-c1ncccn1 (configuration not stated)	31.6µM*	?	nt	?	-6.8%
Cc1ccc(-n2ncc3c(NCCC4=CCCCC4)ncnc32)cc1	-0.5%	12.0%	?	-8.3%	nt
Cn1cc(Br)c(NC(=O)/C=C/C(=O)O)n1	-11.8%	49.0%	0.708µM*	-17.3%	7.1%
CCOc1ccc(NCC(=O)Nc2ccc(Cl)cc2C)cc1	?	-1.7%	8.91µM*	?	-3.4%
CC1CC(C)(C)NC(=S)N1CCC(=O)N1CCc2ccccc21 (configuration not stated)	-11.8%	20.3%	44.7µM*	-4.4%	-8.4%
O=C(O)CCCN1C(=O)/C(=C\c2ccccc2OCc2ccccc2)SC1=S	50.1µM*	?	39.8µM*	56.2µM*	nt
CCC(=O)NC1=C(Cl)C(=O)C(NC(=O)CC)=C(Cl)C1=O	44.7µM*	3.98µM*	0.251µM*	3.98µM*	-21.8%
C#CCOCCOCCOCCNc1nc(N2CCN(C(=O)[C@H]([C@@H](C)CC)n3cc([C@@H](N)Cc4ccc(O)cc4)nn3)CC2)nc(N2CCN(C(=O)[C@H]([C@@H](C)CC)n3cc([C@@H](N)Cc4ccc(O)cc4)nn3)CC2)n1	50.1µM*	34.9%	-0.7%[12.7 µM]	?	-15.8%
Cc1cc(C)cc(N2CCn3c2nc2c3c(=O)n(Cc3c(F)cccc3Cl)c(=O)n2C)c1	-13.5%	33.5%	-1.9%[59 µM]	-10.5%	nt
COc1ccc(OC)c(NC(=O)c2ccccc2OC(C)=O)c1	nt	27.0%	nt	-11.0%	nt
O=C(NCc1ccccc1)C1CCN(C(=O)c2cnn(-c3ccccc3)c2-n2cccc2)CC1	-17.5%	20.7%	-4.1%[59 µM]	-15.3%	nt
CCCOc1ccc2c(c1)C(=NN=C(N)N)c1cc(OCCC)ccc1-2	39.8µM*	?	?	28.2µM*	nt
Cc1ccc(S(=O)(=O)c2nc(-c3ccccc3)oc2N2CCN(c3ccccc3)CC2)cc1	-19.7%	-12.6%	-32.2%[59 µM]	-28.5%	nt
COc1ccc(N2CCN(C(=O)c3cc(=O)c4cc(C)c(C)cc4o3)CC2)cc1	-9.0%	6.0%	6.1%	56.2µM*	nt
CCOc1ccc(/C=C2\SC(=S)N(Nc3ccccc3)C2=O)cc1OC	?	-19.0%	7.08µM*	?	-5.7%
O=C(CSc1nc2c(c(=O)[nH]1)CCC2)Nc1cccc(O)c1	-20.1%	33.2%	-37.3%[59 µM]	-9.3%	nt
CCCC(=O)NC(=S)NNC(=O)c1ccc([N+](=O)[O-])cc1	9.0%	-5.9%	3.16µM*	70.8µM*	8.8%
Cc1nc(NC(=O)CCN2C(=O)C3CC=CCC3C2=O)sc1C (configuration not stated)	-4.7%	36.4%	24.5%	-11.7%	nt
